Screens from PubChem.
HTR1E agonist – 5-HT1E (human) receptor agonism; 65,000 tested, 0.69% active; activation, % at 6 µM; CHO 5-HT1E Ga15 NFAT-bla reporter, FRET; 0% DMSO wells, 100% control agonist wells; P28566; AID 574;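 active = activation above a set limit, the screen-wide mean activation plus 3 SD, cut at about 8.5% in these data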;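 note: 100% = positive control agonist at 1 µM giving full maximal response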
Target sequence (P28566 whole entry, looked up): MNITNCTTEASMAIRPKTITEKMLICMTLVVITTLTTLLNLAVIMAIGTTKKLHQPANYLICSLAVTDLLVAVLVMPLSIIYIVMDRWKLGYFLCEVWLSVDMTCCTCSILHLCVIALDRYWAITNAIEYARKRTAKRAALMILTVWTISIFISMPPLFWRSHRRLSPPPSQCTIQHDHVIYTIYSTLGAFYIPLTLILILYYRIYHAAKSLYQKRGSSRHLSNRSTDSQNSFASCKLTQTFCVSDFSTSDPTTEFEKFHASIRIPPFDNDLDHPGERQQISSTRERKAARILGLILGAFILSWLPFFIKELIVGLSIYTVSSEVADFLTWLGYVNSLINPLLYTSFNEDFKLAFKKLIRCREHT
HTR1E antagonist – antagonists of human 5-HT1E serotonin receptor | P28566 | CHO 5-HT1E Ga15 NFAT-bla reporter, FRET, antagonist | inhibition, % at 6 µM | 65,000 tested, 0.99% active | AID 571;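 active = inhibition above a set limit, the mean inhibition across every tested compound plus 3 SD, cut at about 29% in these data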;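 note: signal is the 460 over 535 nm emission ratio of beta-lactamase substrate; 0% = agonist plus DMSO wells and 100% = wells without agonist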
HTR1A agonist – 5-HT1a (human) receptor agonism; P08908; CHO 5-HT1a Ga15 NFAT-bla reporter, FRET ratio; 0% basal, 100% maximal reference agonist; activation, % at 10 µM; 65,000 tested, 0.56% active; AID 567;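 active = activation above the screen-wide mean activation plus 3 SD, cut at about 19% in these data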;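 note: 0% = DMSO wells and 100% = 5-CT at EC100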
5HT1a antag – 5-HT1a (human) receptor antagonism. inhibition, % at 10 µM. CHO 5-HT1a Ga15 NFAT-bla reporter, antagonist mode. AID 612. 62,000 tested, 0.68% active. P08908;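 active = inhibition above the mean of all tested compounds plus 3 SD, cut at about 43% in these data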;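 note: receptor stimulated by 5-CT agonist at 100 nM near EC80; beta-lactamase reporter measured by ratiometric fluorescence of a cleavable substrate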
HER2 expr 66K – inhibitors of human Her2 kinase expression | SKBR-3 HER2 protein level, AlphaScreen, 18-24 h; stronger effect = lower value | HER2 level % of control, % at 10 µM | 65,000 tested, 0.69% active | AID 645;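 active = HER2 level under 5% of the carrier-only control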;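 note: 100% = DMSO carrier and 0% = 500 nM PU-H71 HSP90 inhibitor; lower value means stronger loss of Her2 protein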
Numbers without * were called inactive. An excerpt weighted towards active compounds, which were near 3% of everything screened.

What do the screens show for `CC(C)(C)c1cccc(/C=N/O)c1O`?
HTR1E agonist: 0; HTR1E antagonist: 30*; HTR1A agonist: 2; HER2 expr 66K: 89

How did Cc1c(NC(=O)c2cccc(F)c2)c(=O)n(-c2ccccc2)n1C do in these assays?
HTR1E agonist: 0; HTR1E antagonist: -3; HTR1A agonist: 0; 5HT1a antag: -12; HER2 expr 66K: -26*

How did O=C1c2ccccc2C(Nc2ccc3c(c2)OCCO3)N1Cc1ccccc1 (configuration not stated) do in these assays?
HTR1E agonist: 0; HTR1E antagonist: 3; HTR1A agonist: -2; 5HT1a antag: 17; HER2 expr 66K: 96

How did CCc1nnc(NC(=O)CCN2C(=O)c3ccccc3S2(=O)=O)s1 do in these assays?
HTR1E agonist: 0; HTR1E antagonist: -3; HTR1A agonist: 1; 5HT1a antag: -1; HER2 expr 66K: 92

Results for COCC(=O)Nc1cc(=O)n(C)c(=O)n1C ?
HTR1E agonist: 0; HTR1E antagonist: 1; HTR1A agonist: -3; 5HT1a antag: -15; HER2 expr 66K: 108

How did Cc1cccc(N2CCN(CC(=O)NCC3CCCCC3)CC2)c1C do in these assays?
HTR1E agonist: 1; HTR1E antagonist: -14; HTR1A agonist: 41*; 5HT1a antag: 16; HER2 expr 66K: 93

What do the screens show for `CCC(C)Oc1cccc(C(=O)Nc2ccccc2N2CCOCC2)c1` (configuration not stated)?
HTR1E agonist: 1; HTR1E antagonist: 2; HTR1A agonist: 2; 5HT1a antag: -2; HER2 expr 66K: 76

How did CCN(CC)CCOc1cccc(C(C)C)c1 do in these assays?
HTR1E agonist: 13*; HTR1E antagonist: 4; HTR1A agonist: -1; 5HT1a antag: 6; HER2 expr 66K: 95

Results for COc1c(C)cc(Br)cc1C(=O)Nc1cccc(-c2nc3ncccc3o2)c1 ?
HTR1E agonist: 0; HTR1E antagonist: 14; HTR1A agonist: 66*; 5HT1a antag: 12; HER2 expr 66K: 84

Results for CCCCCCOC(=O)C(C#N)c1nc2ccccc2nc1N1CCN(C)CC1 (configuration not stated) ?
HTR1E agonist: 0; HTR1E antagonist: 1; HTR1A agonist: 1; 5HT1a antag: 15; HER2 expr 66K: -4.8*

How did CCCS(=O)(=O)c1nnnn1-c1cccc(OC)c1 do in these assays?
HTR1E agonist: -1; HTR1E antagonist: 106*; HTR1A agonist: -11; 5HT1a antag: 109*; HER2 expr 66K: -22*

Results for CC(=O)NCc1ccc(C(=O)CSc2nnc(-c3ccncc3)n2Cc2ccccc2)o1 ?
HTR1E agonist: 12*; HTR1E antagonist: 1; HTR1A agonist: 0; 5HT1a antag: -2; HER2 expr 66K: 204

What do the screens show for `Cc1nc(COC(=O)c2ccc(S(=O)(=O)N3CCCC3)cc2)cs1`?
HTR1E agonist: -1; HTR1E antagonist: 18; HTR1A agonist: -3; 5HT1a antag: -1; HER2 expr 66K: 101

Results for O=C(NCc1ccccc1)N1CCN(c2ccccc2F)CC1 ?
HTR1E agonist: 0; HTR1E antagonist: 1; HTR1A agonist: 2; 5HT1a antag: -4; HER2 expr 66K: 87

How did CC(C)OC(=O)c1cccnc1SCc1cc(=O)n2ccccc2n1 do in these assays?
HTR1E agonist: 1; HTR1E antagonist: 5; HTR1A agonist: 3; 5HT1a antag: 7; HER2 expr 66K: 67

What do the screens show for `COCCOC(=O)c1[nH]c2c(c1C)C(=O)CC(c1ccco1)C2` (configuration not stated)?
HTR1E agonist: -1; HTR1E antagonist: 35*; HTR1A agonist: -1; 5HT1a antag: 16; HER2 expr 66K: 55

Results for CC(NS(=O)(=O)c1ccccc1)C(=O)Nc1nccs1 (configuration not stated) ?
HTR1E agonist: 0; HTR1E antagonist: 6; HTR1A agonist: 268*; 5HT1a antag: -1; HER2 expr 66K: 113

What do the screens show for `O=C(O)c1ccccc1C(=O)N1CCN(c2ccccc2)CC1`?
HTR1E agonist: 8; HTR1E antagonist: -2; HTR1A agonist: 1; 5HT1a antag: -3; HER2 expr 66K: 98

Results for O=C1C2=C(SCCS2)C(=O)N1CCCO ?
HTR1E agonist: 0; HTR1E antagonist: 5; HTR1A agonist: -6; 5HT1a antag: -3; HER2 expr 66K: 1.1*

What do the screens show for `O=C(c1ccccc1OCc1ccccc1Br)N1CCN(c2ncccn2)CC1`?
HTR1E agonist: 0; HTR1E antagonist: 7; HTR1A agonist: 1; 5HT1a antag: 27; HER2 expr 66K: 77

Results for CCCNC(=O)C1CCN(S(=O)(=O)c2ccc(Br)cc2)CC1 ?
HTR1E agonist: 0; HTR1E antagonist: -1; HTR1A agonist: -2; 5HT1a antag: 3; HER2 expr 66K: 76

How did COC(=O)c1[nH]c2cc(C)ccc2c1NC(=O)CN1CCCc2ccccc21 do in these assays?
HTR1E agonist: 2; HTR1E antagonist: -2; HTR1A agonist: 265*; 5HT1a antag: 18; HER2 expr 66K: 60

What do the screens show for `CN(C)c1ccc(C(=S)NCc2ccco2)cc1`?
HTR1E agonist: 0; HTR1E antagonist: 2; HTR1A agonist: -2; 5HT1a antag: 8

What do the screens show for `CCS(=O)(=O)N1CCC(C(=O)N2CCc3ccccc3C2)CC1`?
HTR1E agonist: 0; HTR1E antagonist: -8; HTR1A agonist: -3; 5HT1a antag: 6; HER2 expr 66K: 93

How did COC(=O)C1CCC(C)(C(=O)Nc2ccccc2)C1(C)C (configuration not stated) do in these assays?
HTR1E agonist: -1; HTR1E antagonist: 0; HTR1A agonist: -3; 5HT1a antag: -4; HER2 expr 66K: 140

How did O=C(c1ccco1)N1CCN(CC(O)COc2ccc3oc4ccccc4c3c2)CC1 (configuration not stated) do in these assays?
HTR1E agonist: 0; HTR1E antagonist: -14; HTR1A agonist: 29*; 5HT1a antag: 0; HER2 expr 66K: 90

What do the screens show for `COc1ccc(N(CC(=O)NCc2cccs2)S(=O)(=O)c2cccnc2)cc1`?
HTR1E agonist: 0; HTR1E antagonist: 1; HTR1A agonist: -2; 5HT1a antag: -2; HER2 expr 66K: 109

What do the screens show for `CC(C)Cn1c(SCc2nnc(-c3cccs3)o2)nc(O)cc1=O`?
HTR1E agonist: 0; HTR1E antagonist: -2; HTR1A agonist: -1; 5HT1a antag: 1; HER2 expr 66K: 72

How did O=c1n(CCCN2CCN(c3cccc(Cl)c3)CC2)nc2ccccn12 do in these assays?
HTR1E agonist: 9.5*; HTR1E antagonist: 3; HTR1A agonist: 5; HER2 expr 66K: 98
